# Results reported in the supplement of paper PMC6555819.
# Experiments:
# Assay in all cases: PBM binding z-score (relative to random genomic background probes); higher = stronger binding; sequences stand for … in GC…GCGATTGACAGCGTAGAATGAAGG
# [1] = system: FXR:RXRa (NR concentration 270 nM, RXRa partner concentration 90 nM)
# Procedure, shortened: (§1)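 For binding z-scores, the reference was random background probes on custom Agilent 4×180K protein-binding microarrays. These arrays were incubated 1 h with ligand-free nuclear receptor dimers in PBS pH 7.4, 2% milk, 0.02% Triton X-100, 1 mM DTT, 0.2 mg/mL BSA and 0.4 mg/ml salmon testes DNA. Fluorescence was scanned after antibody detection of each partner (one per run) and regression-normalized.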
# [2] = system: LXRa:RXRa (NR concentration 270 nM, RXRa partner concentration 90 nM)
# Procedure, shortened: as §1
# [3] = system: LXRa homodimer (NR concentration 270 nM)
# Procedure, shortened: as §1
# [4] = system: LXRb:RXRa (NR concentration 270 nM, RXRa partner concentration 90 nM)
# Procedure, shortened: as §1
# [5] = system: LXRb homodimer (NR concentration 270 nM)
# Procedure, shortened: as §1
# [6] = system: PPARa:RXRa (NR concentration 270 nM, RXRa partner concentration 90 nM)
# Procedure, shortened: as §1
# [7] = system: PPARg:RXRa (NR concentration 180 nM, RXRa partner concentration 90 nM)
# Procedure, shortened: as §1
# [8] = system: PPARg:RXRa 270nM:90nM, anti-RXR (NR concentration 270 nM, RXRa partner concentration 90 nM)
# Procedure, shortened: as §1
# [9] = system: PPARg:RXRa 30nM:10nM, anti-RXR (NR concentration 30 nM, RXRa partner concentration 10 nM)
# Procedure, shortened: as §1
# [10] = system: PPARg:RXRa 90nM:30nM, anti-RXR (NR concentration 90 nM, RXRa partner concentration 30 nM)
# Procedure, shortened: as §1
# [11] = system: PPARg:RXRa DBDmut IVT, anti-RXR (DBD mutation: RXRa K156A/R161A, NR concentration 270 nM, RXRa partner concentration 90 nM)
# Procedure, shortened: as §1
# [12] = system: PPARg:RXRa IVT, anti-PPARg (NR concentration 270 nM, RXRa partner concentration 90 nM)
# Procedure, shortened: as §1
# [13] = system: PPARg DBDmut:RXRa IVT, anti-PPARg (DBD mutation: PPARg1 K132A/R137A, NR concentration 270 nM, RXRa partner concentration 90 nM)
# Procedure, shortened: as §1
# [14] = system: PPARg DBDmut IVT, anti-PPARg (DBD mutation: PPARg1 K132A/R137A, NR concentration 270 nM)
# Procedure, shortened: as §1
# [15] = system: PPARg homodimer (NR concentration 180 nM)
# Procedure, shortened: as §1
# [16] = system: PXR:RXRa (NR concentration 270 nM, RXRa partner concentration 90 nM)
# Procedure, shortened: as §1
# [17] = system: PXR homodimer (NR concentration 270 nM)
# Procedure, shortened: as §1
# [18] = system: RARa:RXR (NR concentration 270 nM, RXRa partner concentration 90 nM)
# Procedure, shortened: as §1
# [19] = system: RARa homodimer (NR concentration 270 nM)
# Procedure, shortened: as §1
# [20] = system: RARb:RXRa (NR concentration 270 nM, RXRa partner concentration 90 nM)
# Procedure, shortened: as §1
Sequence,PBM binding z-score [1],PBM binding z-score [2],PBM binding z-score [3],PBM binding z-score [4],PBM binding z-score [5],PBM binding z-score [6],PBM binding z-score [7],PBM binding z-score [8],PBM binding z-score [9],PBM binding z-score [10],PBM binding z-score [11],PBM binding z-score [12],PBM binding z-score [13],PBM binding z-score [14],PBM binding z-score [15],PBM binding z-score [16],PBM binding z-score [17],PBM binding z-score [18],PBM binding z-score [19],PBM binding z-score [20]
GCGCCTGGGGCATCAGCAGGTTACCATAACTTAA,-0.344,-0.299,-0.446,0.294,-1.19,0.454,0.0238,-0.488,-0.952,-0.927,-0.452,-0.359,-1.03,-1.67,-0.0775,0.0887,-0.879,0.514,-1.02,0.937
TCATATAGGTAAATGCTAGGTGATAGTCCGATCT,0.869,0.734,-0.164,0.564,-0.125,1.2,1.13,2.24,3.56,2.87,4.05,2.45,0.855,0.985,0.409,0.395,0.368,0.797,1.3,0.301
CCGACTGGGGCATAAGGTAACCATAAGCCAGCCC,0.215,0.187,-0.284,-0.112,-1.47,1.08,2.79,3.22,1.32,3.24,2.94,2.7,-0.714,-0.986,0.375,-0.534,-0.805,0.0245,-0.0601,0.594
TTACCAAGGTGAAAGGTCGCTGATGCACGCCTTG,2.82,2.6,-0.188,2.24,-0.623,5.25,8.28,8.53,7.04,9.59,2.44,5.19,0.53,0.614,1.28,3.66,-0.522,5.46,0.386,3.12
GCTCGGAGGACAAGTTCAGAGCTTTGTCCGTAGA,0.263,0.115,-0.227,0.0203,-0.625,0.311,-0.94,-0.31,-1.15,-0.738,-0.557,-0.546,-1.36,-1.47,-0.526,0.977,0.281,0.489,-1.39,1.92
AGAATGAGGTTATTAAGATCACGGAATTGCGGTC,1.57,1.78,0.215,1.57,0.0573,3.18,1.99,2.7,0.647,1.6,3.48,3.23,1.05,1.25,1.1,1.55,1.01,1.86,0.114,1.43
AGAATGAGGTTAAGATCAGGTAAACAGAATACAT,2.45,4,-0.00313,2.24,-0.136,3.9,2.61,2.31,0.859,1.75,2.37,2.93,1.7,0.933,0.782,1.52,0.259,2.3,0.662,1.98
TCTGGTTGGTCAAAGGTCACACACTCGAAATGCG,6.33,5.91,4.59,5.75,2.86,6.43,10.3,9.3,8.98,10.5,3.03,5.67,2.56,3.21,7.5,6.15,2.71,7.76,4.92,4.96
CTCGAAAGGTCGTGCTCAGGTGAGTCTACCAAAC,4.93,3.85,0.251,3,0.082,4.65,2.04,3.85,0.42,2.48,1.08,1.81,-0.131,-0.101,1.24,3.07,0.183,3.94,-0.14,3.86
CCTATCAGGCCAGGGTCACTCAAGCATTTCGCTT,2.19,1.74,-0.264,2.23,-0.67,3.33,0.918,1.93,-0.162,0.886,0.0359,1.06,-1.33,-0.669,1.28,2.59,-0.206,3.5,0.157,2.74
GCTAGCAGGCCATTTGGGTCACTCAATGACGGGC,0.232,-0.126,-0.618,-0.0783,-0.885,1.34,0.697,0.632,-0.477,-0.0514,1.95,2.3,-1.31,-1.12,-0.589,0.628,0.0652,0.69,-0.931,1.63
CAAACTAGGTCAGAGAGGTCAAAGTCCGTGCGTA,6.28,6.16,6.8,5.36,1.48,6.07,8.4,7.06,4.96,7.01,7.7,8.02,1.22,0.373,4.15,6.24,10.2,6.29,2.07,4.84
CAGACTGGGGCAGAAAGGTTACCATACCATCCGG,1.11,1.5,-0.0304,1.4,0.122,2.53,2.23,3.3,1.29,2.79,2.77,3.01,-0.514,-0.142,2.11,1.39,-0.052,2.24,0.536,2.04
TAGCCTAAGTCATTCAGGGGCCAGTATAGAAAGC,0.125,-0.0745,-0.319,0.338,-0.276,0.0691,0.0111,0.16,-0.308,-0.241,-0.155,-0.0585,0.0399,0.2,0.00647,0.14,-0.297,0.276,-0.483,0.478
TCTTGTAGATCAAAGGTTGAGAAAGCCGAAGCCT,0.89,0.864,-0.12,0.541,-0.308,3.14,5.99,6.2,5.78,6.91,2.32,2.51,0.407,-0.0322,-0.0761,0.618,-0.464,1.05,-0.393,0.592
GCATAGAGGTAATACAAGGTGAAAGTCCGATTGT,1.25,3.39,-0.00697,1.1,-0.79,1.51,0.691,0.857,0.448,0.729,1.06,1.35,0.658,0.616,0.00249,1.03,-0.217,1.18,0.413,0.751
TTACCAAGGTGAAAGTCGTTGATCCCTCTGTAGA,0.729,0.757,-0.418,0.587,-0.747,2.1,0.615,1.61,0.371,1.12,1.87,2.87,0.179,0.266,-0.0514,0.456,-0.651,1.1,-0.221,1.67
ATCTCTAGGTAACAGTTCAGTGAATCCCGAGGAT,0.279,0.179,0.588,0.193,0.937,2.24,3.39,4.74,3.06,4.55,3.65,3.42,1.56,1,0.452,0.487,0.757,0.576,0.915,1.01
CAGCCTAGGTCAGGGCCAGTACAGGAGGAACGTT,1.53,0.993,-0.276,0.431,-1.11,2.09,0.833,0.908,-0.375,0.307,1.35,1.58,-0.899,-1.34,0.93,0.659,-0.209,1.03,-0.614,3.42
ATACCATGGTGATCGTGAGGTCGTTGATACTAAC,0.952,0.604,0.284,1.08,-0.16,0.884,0.301,-0.0472,0.115,0.0761,-0.0684,0.0915,-0.0138,0.737,0.319,1.75,1.17,1.27,-0.088,0.235
CCTATTAGTTGACCATAAGGGCAAACGAAGCTCG,1.04,0.336,0.545,0.644,0.599,0.695,0.426,0.45,0.0598,0.284,0.266,0.555,0.151,0.588,1.58,0.75,0.863,1.02,1.31,1.52
GATACAGGGTCAAGGCCAGAGGACGCGTATTGAT,6.78,4.13,-0.101,3.54,-0.0333,5.49,6.03,5.55,2.01,4.12,2.29,3.97,0.837,0.968,2.75,3.68,0.296,4.56,1.16,4.44
CCGGCTGGGGCAAAGGTTACCATACTCAGTACGA,1.59,1.59,-0.197,2.03,-1.05,4.48,8.25,7.31,6.14,7.57,0.545,3.78,-0.945,-1.06,1.1,2.59,-0.422,3.83,-0.653,2.41
CTGACTGGGGCAAGGTTACCATAACGCACAGCCA,0.457,0.792,-0.00434,1.54,-0.221,2.63,4.03,4.4,1.45,3.67,4.8,5.05,0.266,0.0884,0.436,0.519,0.00598,0.987,0.104,1.86
TAGCCTAGGTCAGATCGGGCCAGTATCCGCTATA,2,1.05,-0.375,0.765,-0.472,1.69,0.405,0.707,-0.351,-0.0749,0.546,1.41,-0.474,-1.24,0.0691,0.834,-0.885,1.1,-1.32,3.02
CCGACTGGGTCAGAAAGGTTACCATACCATCCGG,1.8,1.62,-0.0382,1.61,-0.767,3.21,3.13,3.2,0.873,2.2,3.31,3.92,0.245,-0.526,2.08,2.48,0.43,3.17,0.179,3.15
AGTCAAAGTTTAGGACGAGGTAACGTAAAGCACG,0.493,-0.103,-0.205,-0.158,-0.175,0.331,0.904,0.793,0.252,0.625,-0.369,0.311,0.476,0.0826,0.281,0.168,-0.0643,0.219,0.258,1.41
ATACCAAGGTGATCGTGACGTCGTTGATACTAAC,0.364,0.342,0.147,0.547,-0.176,0.36,0.582,0.302,-0.0759,0.172,0.791,1.2,0.681,0.866,0.477,0.0619,0.0409,0.447,0.899,0.752
